Test results from PubChem BioAssay AID1851 (National Center for Advancing Translational Sciences (NCATS), 2009).
Values joined by “and” are separate entries in the source; they are usually repeats but may differ in a detail not shown here. Identical values can stand only once. The whole screen tested about 16,000 compounds, of which about 5,800 (36%) were called active. Roughly 23% stayed inconclusive and do not appear here. Calls follow the shape of the dose curve; as a rule, active = well fitted curve in the direction sought with a large enough effect; inconclusive = small, poorly fitted or top-dose-only effect, or effect the other way; inactive = no such curve, though single readings can be large or run the other way. The list shows a part of the results.

molecular target: Cytochrome P450 2C19 (Homo sapiens) (UniProt P33261); experiment: Cytochrome panel assay with activity outcomes; details: recombinant CYP, pro-luciferin dealkylation, luminescence, p450-cyp2c19; series mostly up to 57.1 µM
% is scaled to controls: 0 for no effect and ±100 for the full control effect.

Cytochrome P450 2C19 (Homo sapiens), sequence (P33261 whole entry, looked up): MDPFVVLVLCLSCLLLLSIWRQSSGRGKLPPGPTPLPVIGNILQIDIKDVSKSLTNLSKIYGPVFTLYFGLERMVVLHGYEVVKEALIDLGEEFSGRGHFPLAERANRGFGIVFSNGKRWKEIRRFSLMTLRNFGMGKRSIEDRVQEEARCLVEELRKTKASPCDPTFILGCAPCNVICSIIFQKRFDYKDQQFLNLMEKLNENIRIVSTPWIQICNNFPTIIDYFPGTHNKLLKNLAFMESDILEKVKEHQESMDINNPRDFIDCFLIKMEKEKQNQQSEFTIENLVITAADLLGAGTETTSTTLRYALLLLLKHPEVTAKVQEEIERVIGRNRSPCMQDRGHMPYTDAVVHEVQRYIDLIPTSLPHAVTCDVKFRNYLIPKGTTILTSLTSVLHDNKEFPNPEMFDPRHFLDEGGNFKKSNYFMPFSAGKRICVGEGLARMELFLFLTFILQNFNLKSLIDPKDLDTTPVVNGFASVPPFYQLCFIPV

Compound	AC50	activity, negative = inhibition
CC(C)(C)c1ccc(CN(Cc2ccco2)Cc2nnnn2C2CCCC2)cc1	2.24 µM (active)	
O=c1ccn(-c2cccc(C(F)(F)F)c2)nc1-c1ccn(-c2ccccc2F)n1	17.8 µM (active)	
CN(Cc1ccccc1)Cn1ccnc1	2 µM (active)	
CNS(=O)(=O)c1ccccc1C(=N)c1ccccc1		-10% [at 11.4 µM] (inactive)
CCn1nc2cc(C(=O)NCC34CC5CC(CC(C5)C3)C4)ccc2c1OC	22.4 µM (active)	
N[C@H](C(=O)O)[C@@H]1C[C@@H]1C(=O)O	inactive	
CO[C@@H]1COC(=O)[C@@H](C)NC(=O)C/C=C\[C@@H](C)[C@H](NS(=O)(=O)c2ccc(C)cc2)COC(=O)[C@H](C)NC(=O)C/C=C\[C@H]1C		1.72% [at 11.4 µM] (inactive)
CCN(CC)S(=O)(=O)c1ccc2c3c(cccc13)C(=O)S2	1 µM (active)	
CCC(C(=O)NC(C)(C)C)N(C(=O)Cn1nnc(-c2cccs2)n1)c1cnc2ccccc2c1 (stereo not drawn)	31.6 µM (active)	
Cc1noc(C)c1C(=O)N1CCC2(CCCN(Cc3ccccc3)C2)CC1	inactive	
CC(C)(Oc1ccc([C@@H]2CC2(Cl)Cl)cc1)C(=O)O	inactive	
CCNc1ncc2nc(-c3cn(C)c4ccccc34)c(=O)n(C)c2n1	inactive	
CC(=O)Nc1nnc(S(N)(=O)=O)s1	inactive	
CSCC[C@@H]1NC(=O)C/C=C\[C@@H](C)COC(=O)[C@@H](C)COC1=O		30.8% [at 11.4 µM] (inactive)
Nc1nc2ncc(CNc3ccc(C(=O)N[C@@H](CCC(=O)O)C(=O)O)cc3)nc2c(=O)[nH]1		9.66% [at 25.6 µM] (inactive)
COc1cccc(-c2nccc(NCc3ccccc3)n2)c1	7.94 µM (active)	
CN(C)c1ncc2nc(-c3cccs3)c(=O)n(-c3ccccc3)c2n1	inactive	
CNC(=O)c1c(I)c(C(=O)NCC(=O)Nc2c(I)c(C(=O)O)c(I)c(C(=O)NCCO)c2I)c(I)c(N(C)C(C)=O)c1I		-35.8% [at 25.6 µM] (inactive)
O=C(NCc1ccco1)Nc1cccs1	11.2 µM (active)	
COc1cccc([C@@H]2Oc3ccc(OC)cc3/C(=N/OC[C@@H](C)[C@H](OCc3ccccc3)C(C)C)[C@@H]2O)c1	2 µM (active)	
COc1ccc(-n2c(C)n[nH]c2=O)cc1OC	inactive	
CCC(=O)Nc1cc2c(cc1C(=O)c1ccccc1)OCCO2	14.1 µM (active)	
COc1cc(/C=C2\SC(=S)N(Nc3ccccc3)C2=O)cc(OC)c1OC	11.2 µM (active)	
CC(N)=O	inactive	

Compound	AC50	activity, negative = inhibition
Cc1cc(O)c(C(C)C)cc1CN1CCCCC1		32.6% [at 11.4 µM] (inactive)
CC(C)C[C@H](NC(=O)[C@@H](O)[C@@H](N)Cc1ccccc1)C(=O)O	inactive	
O=C(OCc1ccc(Cl)cc1Cl)c1cccnc1Cl	0.355 µM (active)	
O=C(O)[C@@H]1C[C@@H](C(=O)O)N1	25.1 µM (active)	
Cn1c(=O)n2n(c1=O)[C@H]1[C@H](O)[C@H]3O[C@H]3C(=O)[C@H]1CC2		20.1% [at 11.4 µM] (inactive)
COc1ccccc1N1CCN(CCCCNC(=O)c2ccc3ccccc3c2)CC1	inactive	
CN(C)c1ncc2nc(-c3cccc(C#N)c3)c(=O)n(C[C@H]3CCCO3)c2n1	inactive	
COCC(=O)N1CCC2(CC1)CN(C(=O)Nc1ccccc1)C2	5.01 µM (active)	
NC(=O)c1ccc([N+](=O)[O-])cc1SCc1ccccc1	10 µM (active)	
CN1c2ccccc2C(C)(C)C12C=Nc1c(cc(N3CCOCC3)c3ccccc13)O2 (stereo not drawn)	3.55 µM (active)	
COc1ccccc1CNC(=O)CCCn1c(=O)c2ccccc2n(CC(=O)NC2CCCC2)c1=O	7.94 µM (active)	
CC(=O)CC(=O)[C@@]1(O)CC[C@@H]2[C@@H]3C=C(C)C4=CC(=O)CC[C@@H]4[C@H]3CC[C@]21C	5.01 µM (active)	
COc1cccc(NC(=O)COC(=O)c2c3c(nc4ccccc24)CCC(C)C3)c1 (stereo not drawn)	3.98 µM (active)	
CCC[C@H](Sc1nc(N)nc2nc[nH]c12)C(=O)O		25% [at 11.4 µM] (inactive)
O=S(=O)(O)c1cc(N=Nc2cccc3ccccc23)c(O)c2ncccc12		-29.3% [at 11.4 µM] (inactive)
COc1ccc(COC(=O)N/N=C2/C[C@@H](O)[C@@H](O)[C@@H]3[C@@H]4C(=O)N(C(C)(C)C)C(=O)[C@H]4CC[C@@H]23)cc1		1.08% [at 11.4 µM] (inactive)
COc1cccc(-c2cc(=O)c3ccccc3o2)c1N	6.31 µM (active)	
O=C(O)C1=C/C(=C(/c2ccccc2)c2cc(C(=O)O)c(O)c3ccccc23)c2ccccc2C1=O		29% [at 11.4 µM] (inactive) and -20.5% [at 11.4 µM] (inactive)
O=C(O)c1ccc(C(=O)c2ccccc2)c(C(=O)O)c1		33.3% [at 11.4 µM] (inactive)
CCOCCCn1cnc2c([nH]c3cc(OC)ccc32)c1=O	1.41 µM (active)	
COc1cc2c(cc1NC(=O)Nc1ccccc1)oc1ccccc12	3.55 µM (active)	
CN(C)Cc1ccccc1-c1cc(N(C)Cc2ccco2)ncn1	inactive	
Nc1ccc(-c2sc(N)nc2-c2ccccc2)cc1	7.94 µM (active)	
COc1ccc(-n2c(=O)c(C)nc3cnc(Oc4ccccc4)nc32)cc1	inactive	

Compound	AC50	activity, negative = inhibition
N#C/C(=C\c1cc(Cl)cc(Cl)c1O)C(=O)NC1CCCCC1	15.8 µM (active)	
Cc1nc(SC(C(=O)c2ccccc2)c2ccccc2)n[nH]1 (stereo not drawn)	2.51 µM (active)	
CCCC1(C(=O)OC)C=C2C(=C(C)C(=O)C2C)CN1 (stereo not drawn)	inactive	
COC(=O)N1CC(=O)N(OC)C1c1ccc(Cl)cc1Cl (stereo not drawn)	5.62 µM (active)	
CC1(C)C2([N+](=O)[O-])CN3CC1([N+](=O)[O-])CN(C2)C31CCCC1	inactive	
CC(C)Oc1ccc(C(=O)Nc2ccc(NC(=O)c3ccco3)c(Cl)c2)cc1	3.98 µM (active)	
S=C(NCc1ccco1)N1CCN(C(c2ccccc2)c2ccccc2)CC1	7.08 µM (active)	
N#Cc1ccccc1-c1cncnc1NCc1cccnc1	inactive	
N#CCCn1c(=O)c(-c2cc(F)cc(F)c2)nc2cnc(Nc3ccccc3)nc21	inactive	
N#Cc1cccc(NC(=O)N2CC3(CCN(C(=O)c4cc(C(F)(F)F)cc(C(F)(F)F)c4)CC3)C2)c1	0.631 µM (active)	
O=C(/C=C\NCC(=O)c1ccccc1)c1ccc(F)cc1	2 µM (active)	
Cc1cc([N+](=O)[O-])nn1CC(=O)NNC(=S)Nc1ccc(F)cc1	inactive	
C[C@@H]1NC(=O)C/C=C\[C@@H](C)[C@@H]2C=C[C@H](O)[C@@H](COC(=O)[C@H](C)NC(=O)C/C=C\[C@@H](C)[C@@H]3C=C[C@H](O)[C@@H](COC1=O)O3)O2		-11.5% [at 11.4 µM] (inactive)
COc1ccc2cc(C)c3nnc(SCC(=O)Nc4nc(-c5ccccc5)cs4)n3c2c1	5.01 µM (active)	
O=C(CSCc1ccccc1Cl)NNC(=O)c1ccccc1	5.01 µM (active)	
COc1ccc(CNC(=O)c2csc(Cc3ccc(OC)cc3)n2)cc1	8.91 µM (active)	
COC(=O)C1=C(C)NC(C)=C(C(=O)OCCSc2ccccc2)[C@@H]1C	0.2 µM (active)	
Cc1ccc(-c2[nH]n3c(=O)c4c(nc3c2C)CCCC4)cc1	3.98 µM (active)	
C[C@H]1/C=C\CC(=O)OC[C@H](C)C(=O)N2CCC[C@@H]2C(=O)OC1		-9.53% [at 11.4 µM] (inactive)
C[N+](C)(C)CCC(=O)c1cccc2ccccc12	inactive	
CCOC(=O)c1c(NC(C)=O)sc2c(OC)cccc12	inactive	
CCCNC(=O)OC[C@@H]1O[C@H](CCON=C(C)C)C=C[C@@H]1Oc1ccc(OC)cc1		-39.5% [at 11.4 µM] (inactive)
CC(=O)NNc1nc2ccccc2s1	inactive	
Cc1ccc2[nH]c3c(c2c1)CN(C(=O)CN1c2ccc(F)cc2CCC1C)CC3 (stereo not drawn)	3.55 µM (active)	

Compound	AC50	activity, negative = inhibition
CC1(C)C(=O)C(c2ccccc2)=C2CN3C(=O)N(CCc4ccccc4)C(=O)C3(Cc3ccccc3)C=C21 (stereo not drawn)	inactive	
COc1cc(Cl)c(CC(=O)c2c[nH]c3ccccc23)cc1OC	1 µM (active)	
CO[C@H]1COC(=O)[C@@H](C)COC(=O)[C@@H](Cc2ccccc2)NC(=O)C/C=C\[C@H]1C		10.6% [at 11.4 µM] (inactive)
CC1=NN(c2ccccc2)C(=O)[C@@H]1N=Nc1ccc(S(N)(=O)=O)cc1		20.1% [at 11.4 µM] (inactive)
CC(C)n1nnnc1SCC(=O)NCCc1ccccc1	7.94 µM (active)	
COc1ccc(C(=O)NC(=S)NC(C)C)cc1Br	2.24 µM (active)	
Nc1ccc(S(=O)(=O)Nc2ccc(Cl)nn2)cc1	inactive	
CCNc1ncc2ncc(=O)n(C3CC3)c2n1	inactive	
CCC(=O)OCC(=O)[C@@]1(OC(=O)CC)[C@H](C)C[C@@H]2[C@H]3CCC4=CC(=O)C=C[C@]4(C)[C@]3(Cl)[C@@H](O)C[C@@]21C		-4.54% [at 25.6 µM] (inactive)
Cn1nc(C(F)(F)F)c(C(=O)Nc2ccc(F)cc2F)c1Sc1ccc(C(F)(F)F)cc1	0.631 µM (active)	
N#CCCn1c(=O)c(-c2ccc(F)cc2)nc2cnc(Oc3cccc(Cl)c3)nc21	inactive	
Cc1cccc(NC(=S)NC(=O)CCc2ccccc2)c1	5.62 µM (active)	
Cn1cccc1C(=O)N1CCC2(CC1)CN(C(c1ccccc1)c1ccccc1)C2	inactive	
Cc1c(N2C(=O)/C(=C3/C(=O)N(C)c4ccccc43)SC2=S)c(=O)n(-c2ccccc2)n1C	2.82 µM (active)	
CCOC(=O)[C@]1(CC(=O)O)CCCC1=O		5.42% [at 11.4 µM] (inactive)
Cn1c(=O)cc(OCC(=O)NCc2cccnc2)c2ccccc21	inactive	
Fc1cccc(/C=N\N=C/c2cccc(F)c2)c1	inactive	
CCN(CC)CCCCCCCCOC(=O)c1cc(OC)c(OC)c(OC)c1	inactive	
C=CC[C@@H]1C=C[C@H](O/N=C(\C)CCN2CCc3nc(CC)c(CC)cc3C2)[C@H](CO)O1		-14% [at 11.4 µM] (inactive)
Cc1cc([N+](=O)[O-])c(C)c(Br)c1C		8.85% [at 11.4 µM] (inactive)
c1ccc(SC(Sc2ccccc2)c2ccc3c(c2)OCO3)cc1	0.0316 µM (active)	
